These results are taken from the OligoGym collection.
Note: reference of the scale not given here.

In the first assay the target is CAPRIN1. Nature of the assay: pooled miR-30 sensor sort-seq; sequence = guide strand. The settings on record: shRNA.
As for TTGATAGCCAGAGTAATCCCGG, the sensor-assay potency score (higher = more potent) is -0.0464.
On to TAACATATTATGGTACACTGGC, for which the sensor-assay potency score (higher = more potent) worked out at 0.119.
As for AATATCTTGACTTAGTGCCATG, the sensor-assay potency score (higher = more potent) was -1.68.
On the same count and under the same terms, as for TTTCTGAATATCTTGACTTAGT, the figure is -0.78; as for TAGATAATAACTCTTCTGGTAA, -0.812.
On the same count and under the same terms, the figure for TTTACATTGATTCCACTGCTAT is -0.568.
Same read-out and setting: the figure for TTTCTTGTCGATCACCCCGAGA is -1.14.
In the case of TTGACTGAAAAACACGCTCAAC, the sensor-assay potency score (higher = more potent) was -1.28.
On the same count and under the same terms, as for TACAGGAACTTGATTAGGCTGA, the figure is 0.0825.
With TATTGTTTTCTGAATATCTTGA, the sensor-assay potency score (higher = more potent) is 0.459.
On the same count and under the same terms, as for TTACATACTCTGTTGATTCAAC, the figure is 0.0551.

In the next assay the target is CASK. The assay is described as above. The settings on record: shRNA.
Take TTGTGCTCTTACATAGATCTGT: the sensor-assay potency score (higher = more potent) was 0.417.
Turning to TAAAATACGCTTTAGTTCCTTT, the sensor-assay potency score (higher = more potent) is -0.108.
Consider TTACATAGATCTGTCGTCCTTT, for which the sensor-assay potency score (higher = more potent) stood at 0.751.
In turn, TATATGTCTCCAATAACTCTAC registered a sensor-assay potency score (higher = more potent) of -0.605.
On the same count and under the same terms, as for TTCATGTGCCACTACGTCGTGA, the figure is -0.762; as for TTTTGAAACTGTACCAGCCGAA, -0.413; as for TACATCGTCGTACAACACTGAA, -1.22.
Take TAAAGCATTCCATCTGAGCTAT: the sensor-assay potency score (higher = more potent) is -0.371.
For ATTTGTGACTTGACACAGCGGC, the sensor-assay potency score (higher = more potent) is 0.473.
Same read-out and setting: the figure for TTTCTCTGTTGATACATCGTCG is -0.203.
With TAGTAGTGTGTGAAGATGCTGA, the sensor-assay potency score (higher = more potent) came out at 0.139.
TAAGATGTCAGACTCCTTCTGC registered a sensor-assay potency score (higher = more potent) of 0.313.
